# Laboratory results: PubChem BioAssay (EPA / NIEHS)
# The source made the active and inactive calls. Rule for the calls: active = hit-call score of the fitted dose curve at least 0.9, where 1 is the maximum; inactive = score below 0.9.
# Assays:
# [1] = read-out: Tumor necrosis factor receptor superfamily member 6 (Homo sapiens) (UniProt P25445); assay: LTEA_HepaRG_FAS: Life Technologies and Expression Analysis (LTEA) Assay for Fas cell surface death receptor (FAS) using HepaRG (AID 2283447); conditions: mRNA level, 48 h; actives raise or lower the signal
# Method in brief: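 Differentiated human HepaRG cells, pre-cultured 48 h, were exposed in duplicate for 48 h to 8-point half-log concentrations (top 100 uM, 0.5% DMSO) in serum-free induction medium; FAS mRNA measured by qRT-PCR, normalized to ACTB/GAPDH/POLR2A, bidirectional fit versus DMSO.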
# [2] = read-out: Cyclin D2 (CCND2), CCND2 (gene 894); assay: LTEA_HepaRG_CCND2: Life Technologies and Expression Analysis (LTEA) Assay for Cyclin D2 (CCND2) using HepaRG (AID 2283449); conditions: mRNA level, 48 h; actives raise or lower the signal;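 note: CCND2 transcript measured by TaqMan qRT-PCR and normalised to three housekeeping genes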
# Method in brief: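 In this HepaRG study, an eight-point concentration series (max 100 uM, 0.5% DMSO) is applied for 48 h. CCND2 mRNA change is derived by qRT-PCR normalised to ACTB, GAPDH and POLR2A.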
# [3] = read-out: Cyclin Dependent Kinase Inhibitor 1A (CDKN1A), CDKN1A (gene 1026); assay: LTEA_HepaRG_CDKN1A: Life Technologies and Expression Analysis (LTEA) Assay for Cyclin Dependent Kinase Inhibitor 1A (CDKN1A) using HepaRG (AID 2283450); conditions: mRNA level, 48 h; actives raise or lower the signal
# Method in brief: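 Cryopreserved HepaRG cells were plated and cultured 48 h, then switched to serum-free induction medium. Chemicals (eight half-log concentrations, top 100 uM, 0.5% DMSO) were applied for 48 h. Lysates underwent qRT-PCR for CDKN1A with housekeeping normalization.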
# [4] = read-out: Cyclin D1 (CCND1), CCND1 (gene 595); assay: LTEA_HepaRG_CCND1: Life Technologies and Expression Analysis (LTEA) Assay for Cyclin D1 (CCND1) using HepaRG (AID 2283451); conditions: mRNA level, 48 h; actives raise or lower the signal
# Method in brief: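 Human liver HepaRG line; 48 h dosing, 8 conc. ≤100 uM, 0.5% DMSO; TaqMan qRT-PCR mRNA, 3 housekeeping genes; bidirectional curve fit vs DMSO.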
# [5] = read-out: flavin-containing dimethylaniline monooxygenases 3 (FMO3), FMO3 (gene 2328); assay: LTEA_HepaRG_FMO3: Life Technologies and Expression Analysis (LTEA) Assay for flavin-containing dimethylaniline monooxygenases 3 (FMO3) using HepaRG (AID 2283453); conditions: mRNA level, 48 h; actives raise or lower the signal;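 for AC50: FMO3 transcript by TaqMan qRT-PCR normalized to ACTB GAPDH and POLR2A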
# Method in brief: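 Eight-point concentration-response in serum-free HepaRG cultures (top 100 uM, 0.5% DMSO, 48 h). Read-out: FMO3 mRNA level normalized to three endogenous control genes, fitted bidirectionally versus vehicle.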
# [6] = read-out: Cytochrome P450 (CYP1A1), CYP1A1 (gene 1543); assay: LTEA_HepaRG_CYP1A1: Life Technologies and Expression Analysis (LTEA) Assay for Cytochrome P450 (CYP1A1) using HepaRG (AID 2283454); conditions: mRNA level, 48 h; actives raise or lower the signal
# Method in brief: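 Induction of CYP1A1 mRNA in a human hepatic cell line was measured 48 h after dosing, with 1 mM phenobarbital as induction positive control and 0.5% DMSO vehicle as baseline for bidirectional curve fitting.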
# [7] = read-out: CFLAR gene, CFLAR (gene 8837); assay: LTEA_HepaRG_CFLAR: Life Technologies and Expression Analysis (LTEA) Assay for CFLAR gene using HepaRG (AID 2283455); conditions: mRNA level, 48 h; actives raise or lower the signal
# Method in brief: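 Gain- or loss-of-signal changes in CFLAR transcript were fitted bidirectionally relative to 0.5% DMSO. Cells (HepaRG, duplicate wells) were dosed for 48 h across eight half-log concentrations topping at 100 uM; quantitation by TaqMan qRT-PCR.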
# [8] = read-out: Forkhead box O1 (FOXO1), FOXO1 (gene 2308); assay: LTEA_HepaRG_FOXO1: Life Technologies and Expression Analysis (LTEA) Assay for Forkhead box O1 (FOXO1) using HepaRG (AID 2283456); conditions: mRNA level, 48 h; actives raise or lower the signal
# Method in brief: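 Using one lot of HepaRG hepatic cells kept in 0.5% DMSO, the team applied test chemicals in duplicate, half-log dilutions from 100 uM, for 48 h. Expression, normalised to ACTB/GAPDH/POLR2A, was compared with vehicle in either direction.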
# [9] = CEETOX_H295R_TESTO: CeeTox H295R High-throughput Steroidogenesis Assay for Testosterone (TESTO) (AID 2283457); conditions: actives raise or lower the signal;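 note: cells exposed to chemicals for 48 h before medium collection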
# Method in brief: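 Testosterone synthesis is assessed in human adrenocortical H295R cells after 48 h of chemical exposure, using HPLC-MS/MS of extracted medium. Activity is fitted in both directions against DMSO control.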
# [10] = read-out: growth arrest and DNA damage 45 (GADD45A), GADD45A (gene 1647); assay: LTEA_HepaRG_GADD45A: Life Technologies and Expression Analysis (LTEA) Assay for growth arrest and DNA damage 45 (GADD45A) using HepaRG (AID 2283458); conditions: mRNA level, 48 h; actives raise or lower the signal
# Method in brief: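 Eight-point concentration-response in HepaRG cells: 48 h chemical exposure, 0.5% DMSO vehicle, top dose 100 uM. Normalized qRT-PCR mRNA readout with bidirectional fitting relative to DMSO.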
# [11] = read-out: Forkhead box O3 (FOXO3), FOXO3 (gene 2309); assay: LTEA_HepaRG_FOXO3: Life Technologies and Expression Analysis (LTEA) Assay for Forkhead box O3 (FOXO3) using HepaRG (AID 2283459); conditions: mRNA level, 48 h; actives raise or lower the signal
# Method in brief: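 Gene-expression endpoint: FOXO3 transcript level by qRT-PCR in HepaRG cultures treated 48 h with chemicals up to 100 uM (half-log, 0.5% DMSO vehicle).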
# [12] = read-out: ABC Transporter (ABCB1), ABCB1 (gene 5243); assay: LTEA_HepaRG_ABCB1: Life Technologies and Expression Analysis (LTEA) Assay for ABC Transporter (ABCB1) using HepaRG (AID 2283460); conditions: mRNA level, 48 h; actives raise or lower the signal
# Method in brief: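 Human liver HepaRG line treated 48 h with up to 100 uM compound (eight half-log points, 0.5% DMSO); ABCB1 mRNA change fitted bidirectionally against DMSO controls.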
# [13] = read-out: growth arrest and DNA damage 45 (GADD45B), GADD45B (gene 4616); assay: LTEA_HepaRG_GADD45B: Life Technologies and Expression Analysis (LTEA) Assay for growth arrest and DNA damage 45 (GADD45B) using HepaRG (AID 2283461); conditions: mRNA level, 48 h; actives raise or lower the signal
# Method in brief: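 Values are bidirectional concentration-response fits against 0.5% DMSO controls. Underlying data: qRT-PCR mRNA levels in human HepaRG liver cells treated 48 h in serum-free induction medium, eight concentrations topping at 100 uM.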
# [14] = read-out: ABC Transporter (ABCC3), ABCC3 (gene 8714); assay: LTEA_HepaRG_ABCC3: Life Technologies and Expression Analysis (LTEA) Assay for ABC Transporter (ABCC3) using HepaRG (AID 2283462); conditions: mRNA level, 48 h; actives raise or lower the signal
# Method in brief: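 Differentiated HepaRG liver cells receive test chemicals at eight concentrations (max 100 uM) for 48 h. Expression of ABCC3 is quantified by qRT-PCR against ACTB, GAPDH and POLR2A, and activity is fitted in both directions against the DMSO control.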
# [15] = read-out: ABC Transporter (ABCB11), ABCB11 (gene 8647); assay: LTEA_HepaRG_ABCB11: Life Technologies and Expression Analysis (LTEA) Assay for ABC Transporter (ABCB11) using HepaRG (AID 2283463); conditions: mRNA level, 48 h; actives raise or lower the signal
# Method in brief: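 Using HepaRG cultures held in 0.5% DMSO, chemicals were tested at half-log dilutions from 100 uM for 48 h. Induction or suppression of ABCB11 mRNA, normalized to ACTB, GAPDH and POLR2A, was fitted bidirectionally against vehicle.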
# [16] = read-out: ABC Transporter (ABCC2), ABCC2 (gene 1244); assay: LTEA_HepaRG_ABCC2: Life Technologies and Expression Analysis (LTEA) Assay for ABC Transporter (ABCC2) using HepaRG (AID 2283464); conditions: mRNA level, 48 h; actives raise or lower the signal
# Method in brief: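 Gene expression of ABCC2 was determined by qRT-PCR in HepaRG cells exposed 48 h to chemicals (highest 100 uM, half-log dilutions). Activity was fitted in both directions relative to 0.5% DMSO vehicle.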
# [17] = read-out: Broad substrate specificity ATP-binding cassette transporter ABCG2 (Homo sapiens) (UniProt Q9UNQ0); assay: LTEA_HepaRG_ABCG2: Life Technologies and Expression Analysis (LTEA) Assay for ABC Transporter (ABCG2) using HepaRG (AID 2283465); conditions: mRNA level, 48 h; actives raise or lower the signal
# Method in brief: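 Gene expression of ABCG2 in HepaRG liver cells is quantified by qRT-PCR following 48 h exposure across an eight-point series topping at 100 uM. Values come from bidirectional fitting relative to DMSO vehicle.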
# [18] = read-out: ATP-citrate lyase (ACLY), ACLY (gene 47); assay: LTEA_HepaRG_ACLY: Life Technologies and Expression Analysis (LTEA) Assay for ATP-citrate lyase (ACLY) using HepaRG (AID 2283466); conditions: mRNA level, 48 h; actives raise or lower the signal
# Method in brief: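 ACLY expression changes in human HepaRG liver cells are quantified by qRT-PCR after 48 h exposure to test chemicals (maximum 100 uM, half-log steps). Values are fitted in both directions relative to 0.5% DMSO vehicle.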
# [19] = read-out: catalase (CAT), CAT (gene 847); assay: LTEA_HepaRG_CAT: Life Technologies and Expression Analysis (LTEA) Assay for catalase (CAT) using HepaRG (AID 2283452); conditions: mRNA level, 48 h; actives raise or lower the signal
# Method in brief: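 Differentiated HepaRG cells in serum-free induction medium were dosed 48 h in duplicate, eight half-log concentrations from 100 uM in 0.5% DMSO. Transcript measured by TaqMan qRT-PCR, normalised to ACTB/GAPDH/POLR2A, fitted bidirectionally against DMSO.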
# Chain of Broad substrate specificity ATP-binding cassette transporter ABCG2 (Homo sapiens) (Q9UNQ0 whole entry, looked up): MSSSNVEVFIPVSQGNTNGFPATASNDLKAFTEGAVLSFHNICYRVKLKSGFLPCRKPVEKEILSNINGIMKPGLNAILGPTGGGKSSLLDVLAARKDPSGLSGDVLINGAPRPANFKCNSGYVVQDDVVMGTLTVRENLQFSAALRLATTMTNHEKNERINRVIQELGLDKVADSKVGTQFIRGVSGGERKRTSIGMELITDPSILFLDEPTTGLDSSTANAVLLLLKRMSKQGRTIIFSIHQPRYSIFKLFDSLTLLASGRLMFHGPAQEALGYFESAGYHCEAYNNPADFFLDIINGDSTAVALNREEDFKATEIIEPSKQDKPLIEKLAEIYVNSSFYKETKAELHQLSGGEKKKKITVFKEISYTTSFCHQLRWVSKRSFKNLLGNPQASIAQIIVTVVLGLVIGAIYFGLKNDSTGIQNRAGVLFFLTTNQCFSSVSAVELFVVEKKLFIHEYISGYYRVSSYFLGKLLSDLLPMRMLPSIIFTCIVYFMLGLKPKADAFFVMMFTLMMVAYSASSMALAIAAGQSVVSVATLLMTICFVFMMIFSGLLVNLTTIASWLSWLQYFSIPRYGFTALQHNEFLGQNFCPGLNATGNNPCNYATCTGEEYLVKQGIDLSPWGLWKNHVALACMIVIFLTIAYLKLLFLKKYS
compound,measurement,setting,value
CCC(=O)O[C@H]1CC[C@H]2[C@@H]3CCC4=CC(=O)CC[C@]4(C)[C@H]3CC[C@]12C,outcome,[1],inactive
same,outcome,[2],inactive
same,outcome,[3],inactive
same,outcome,[4],inactive
same,outcome,[5],inactive
same,AC50,[6],13.1 µM (active)
same,outcome,[7],inactive
same,outcome,[8],inactive
same,AC50,[9],3.77 µM (active)
same,outcome,[10],inactive
same,outcome,[11],inactive
same,outcome,[12],inactive
same,AC50,[13],0.101 µM (active)
same,outcome,[14],inactive
same,AC50,[15],9.78 µM (active)
same,outcome,[16],inactive
same,outcome,[17],inactive
same,outcome,[18],inactive
CCC(C)(CC)c1cc(NC(=O)c2c(OC)cccc2OC)on1,outcome,[1],inactive
same,outcome,[2],inactive
same,outcome,[3],inactive
same,outcome,[4],inactive
same,outcome,[5],inactive
same,AC50,[6],10.2 µM (active)
same,outcome,[7],inactive
same,outcome,[8],inactive
same,outcome,[10],inactive
same,outcome,[11],inactive
same,AC50,[12],1.15 µM (active)
same,outcome,[13],inactive
same,outcome,[14],inactive
same,AC50,[15],83 µM (active)
same,AC50,[16],6.13 µM (active)
same,outcome,[17],inactive
same,outcome,[18],inactive
CCOP(=S)(OCC)SCSC(C)(C)C,outcome,[1],inactive
same,outcome,[2],inactive
same,outcome,[3],inactive
same,outcome,[4],inactive
same,outcome,[5],inactive
same,outcome,[6],inactive
same,outcome,[8],inactive
same,outcome,[10],inactive
same,outcome,[11],inactive
same,outcome,[12],inactive
same,outcome,[13],inactive
same,outcome,[14],inactive
same,AC50,[15],18.6 µM (active)
same,outcome,[16],inactive
same,outcome,[17],inactive
same,outcome,[18],inactive
Nc1ccc(-c2ccc(N)cc2)cc1,outcome,[1],inactive
same,outcome,[2],inactive
same,outcome,[3],inactive
same,outcome,[4],inactive
same,outcome,[5],inactive
same,AC50,[6],50 µM (active)
same,outcome,[7],inactive
same,outcome,[8],inactive
same,outcome,[10],inactive
same,outcome,[11],inactive
same,AC50,[12],0.0737 µM (active)
same,outcome,[13],inactive
same,outcome,[14],inactive
same,AC50,[15],3.77 µM (active)
same,outcome,[16],inactive
same,outcome,[17],inactive
same,outcome,[18],inactive
ClC1=C(Cl)[C@]2(Cl)[C@@H]3[C@H]4C[C@H]([C@@H]5O[C@H]45)[C@@H]3[C@@]1(Cl)C2(Cl)Cl,outcome,[1],inactive
same,outcome,[3],inactive
same,outcome,[4],inactive
same,AC50,[5],50 µM (active)
same,outcome,[6],inactive
same,outcome,[7],inactive
same,outcome,[8],inactive
same,outcome,[10],inactive
same,outcome,[11],inactive
same,outcome,[12],inactive
same,outcome,[13],inactive
same,outcome,[14],inactive
same,AC50,[15],5.27 µM (active)
same,AC50,[16],2.13 µM (active)
same,AC50,[17],6.76 µM (active)
same,outcome,[18],inactive
CCC(C)(c1ccc(O)cc1)c1ccc(O)cc1,outcome,[1],inactive
same,outcome,[2],inactive
same,outcome,[3],inactive
same,outcome,[4],inactive
same,outcome,[5],inactive
same,outcome,[6],inactive
same,outcome,[8],inactive
same,outcome,[10],inactive
same,outcome,[11],inactive
same,outcome,[12],inactive
same,outcome,[13],inactive
same,outcome,[14],inactive
same,AC50,[15],88.1 µM (active)
same,outcome,[16],inactive
same,outcome,[17],inactive
same,outcome,[18],inactive
COc1ccc(O)c(C(C)(C)C)c1,outcome,[1],inactive
same,outcome,[2],inactive
same,outcome,[3],inactive
same,outcome,[19],inactive
same,outcome,[5],inactive
same,outcome,[6],inactive
same,outcome,[8],inactive
same,outcome,[10],inactive
same,outcome,[11],inactive
same,outcome,[12],inactive
same,outcome,[13],inactive
same,outcome,[14],inactive
same,outcome,[15],inactive
same,outcome,[16],inactive
same,outcome,[17],inactive
same,outcome,[18],inactive
C1CC2OC2CC1C1CO1 (stereo unspecified),outcome,[1],inactive
same,outcome,[3],inactive
same,outcome,[19],inactive
same,outcome,[5],inactive
same,outcome,[6],inactive
same,outcome,[8],inactive
same,outcome,[10],inactive
same,outcome,[11],inactive
same,outcome,[12],inactive
same,outcome,[13],inactive
same,outcome,[14],inactive
same,outcome,[15],inactive
same,outcome,[16],inactive
same,outcome,[17],inactive
same,outcome,[18],inactive
